# Values joined by “and” are separate entries in the source; they are usually repeats but may differ in a detail not shown here. Equal values may be shown once. Inconclusive results are not listed. Active and inactive are the calls of the source.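 Rule for the calls, unless noted: active = normalized viability below 100% at a tested concentration; inactive = the rest.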
# Legend:
# [1] = P. berghei load reduction in hepatocytes – cell-based, HepG2, luciferase luminescence, HepG2 viability, primary screen (AID 624349; in the data active = parasite load remaining mostly below about 12%, no sharp cut-off; inactive = mostly above about 10%;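 note: 100% = mean of DMSO negative control wells on the same plate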); conditions: P. berghei liver stage in HepG2, luciferase luminescence, concentration not given here; parasite load remaining: stronger effect = lower value; viability: measured here: HepG2 viability without parasites
# [2] = system: Aerobactin synthetase IucA (Klebsiella pneumoniae); experiment: inhibition of K. pneumoniae IucA enzyme – biochemical, Tocris library, absorbance (AID 1345561; call rule not given here;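 note: 100% = enzyme without compound and 0% = no enzyme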); conditions: purified IucA enzyme assay, absorbance (OD) read-out; stronger effect = lower value;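 tested at 8 µM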
# [3] = viability loss in pontine glioma line – cell-based, SU-DIPG-XIII, MIPE4.0, CellTiter-Glo, qHTS, dose response (AID 1347061; cut-off not given, nearly all actives have AC50 up to about 37 µM;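 note: cells exposed to compound for 48 hours before readout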); conditions: CellTiter-Glo ATP luminescence
# [4] = viability loss in pontine glioma line – cell-based, JHH-DIPG-1, MIPE4.0, CellTiter-Glo, qHTS, dose response (AID 1347062; cut-off not given, nearly all actives have AC50 up to about 27 µM;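 for AC50: cells exposed to compound for two days before readout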); conditions: JHH-DIPG-1 viability, CellTiter-Glo ATP luminescence
# [5] = viability loss in pontine glioma line – cell-based, SU-DIPG-IV, MIPE4.0, CellTiter-Glo, qHTS, dose response (AID 1347063; cut-off not given, nearly all actives have AC50 up to about 30 µM;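 note: compound exposure lasted 48 hours before the viability readout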); conditions: CellTiter-Glo ATP luminescence
# [6] = viability loss in pontine glioma line – cell-based, SU-DIPG-XIII, MIPE5.0, CellTiter-Glo, qHTS, dose response (AID 1347064; cut-off not given, nearly all actives have AC50 up to about 23 µM;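 for AC50: cells exposed to compound for 48 hours before the viability read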); conditions: CellTiter-Glo ATP luminescence
# [7] = viability loss in pontine glioma line – cell-based, SU-DIPG-XXV, MIPE5.0, CellTiter-Glo, qHTS, dose response (AID 1347065; cut-off not given, nearly all actives have AC50 up to about 26 µM;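 note: cells exposed to compound for 48 hours before ATP readout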); conditions: CellTiter-Glo ATP luminescence
# [8] = growth inhibition of DIPG cells – cell-based, MIPE4.0 library, CellTiter-Glo luminescence, qHTS (AID 1347066; cut-off not given, nearly all actives have AC50 up to about 30 µM;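 note: cells exposed to compound for 48 hours before readout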); conditions: SU-DIPG-VI viability, CellTiter-Glo ATP luminescence
# [9] = JHH-DIPG-1 glioma cell viability, MIPE5.0 library, CellTiter-Glo luminescence, qHTS (AID 1347067; cut-off not given, nearly all actives have AC50 up to about 26 µM;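 note: cells exposed to compound for 48 hours before readout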); conditions: JHH-DIPG-1 glioma viability, CellTiter-Glo ATP luminescence
# [10] = growth inhibition of DIPG cells – cell-based, MIPE5.0 library, qHTS (AID 1347068; cut-off not given, nearly all actives have IC50 up to about 30 µM;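 for IC50: cells exposed to compound for 48 hours before viability readout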); conditions: SU-DIPG-XXV viability
# [11] = viability loss with induced miR-34 in A549 – imaging, A549 dox-inducible miR-34, nuclei and caspase counts, primary screen (AID 1347080;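 active = compounds whose cell count with miR-34 switched on is under 0.7 times the count with it off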); conditions: A549 miR-34 inducible, Hoechst nuclei count, 48 h
# [12] = MELAS cybrid and Rieske KO viability enhancers – cell-based, MELAS cybrids, Rieske KO mouse fibroblasts, CellTiter-Glo, primary screen (AID 1508586;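 active = mean z-score across replicates of 1.96 or higher in either the MELAS or the Rieske mutant cell line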;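 note: z relative to plate mean and SD of compound and empty wells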); conditions: low glucose
# [13] = galactose survival enhancers in mitochondrial complex I cybrids – cell-based, galactose medium, ATP luminescence, primary screen (AID 1645843;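 active = z-score of at least 1.8 in each of two replicates, scored against plate mean and spread of sample wells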;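 note: positive z means more ATP and so rescue of galactose-driven cybrid death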); conditions: complex I mutant cybrid cells, 72 h, stronger effect = higher value
# [14] = system: Hepatitis C virus NS3 helicase; experiment: blockers of NS3h binding to ssDNA – biochemical, fluorescence polarization, LOPAC1280 library, primary screen (AID 687035; in the data active = inhibition above about 37%); conditions: Purified HCV NS3 helicase, Cy5-dT15 ssDNA binding fluorescence polarization; stronger effect = higher value; concentration not given here
# [15] = compounds altering Cy5-DNA-NS3h complex signal – biochemical, LOPAC1280, artefact control for HCV NS3 helicase inhibitor project (AID 687037; call rule not given here); conditions: Cy5-DNA-NS3h complex fluorescence interference counterscreen
# [16] = viability loss in pontine glioma line – cell-based, SU-DIPG-XVII, MIPE5.0, CellTiter-Glo, qHTS, dose response (AID 1347060; cut-off not given, nearly all actives have AC50 up to about 26 µM;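 note: cells exposed to compound for 48 hours before viability readout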); conditions: CellTiter-Glo ATP luminescence
# [17] = compounds altering HSF1 focus formation in cells – imaging, Selleck Cancer Library (AID 1347162; in the data active = plate-normalised HSF1 focus index below about 0.46); conditions: human cells, HSF1 nuclear foci imaging, at 10 µM; SSMD: measured here: HSF1 foci SSMD mean; cell count: measured here: cell number; plate-normalised HSF1 focus index: stronger effect = lower value
# [18] = drug combination growth inhibition, ovarian cancer – cell-based, oncology-focused library, rucaparib conditional, profiling panel (AID 1508598); conditions: patient-derived ovarian cancer cells, CellTiter-Glo viability, 144 h, stronger effect = lower value
# [19] = stronger effect = lower value, cell number ratio, induced over uninduced
# [20] = measured here: relative caspase fold change +Dox/-Dox
# [21] = measured here: total cells with miR-34 induction, stronger effect = lower value
# [22] = measured here: total cells without miR-34 induction
# [23] = MELAS cybrid survival, CellTiter-Glo 48 h, stronger effect = higher value
# [24] = Rieske KO mouse fibroblast survival, CellTiter-Glo 72 h
compound,measurement,setting,value
O=C(c1ccc(Nc2nccc(-c3cc4ccccc4s3)n2)cc1)N1CCC(N2CCCC2)CC1,parasite load remaining,[1],27.7% (inactive)
same,viability,[1],86.2%
same,remaining activity,[2],98.9% (inactive)
same,AC50,[3],23.5 µM (active)
same,AC50,[4],18.7 µM (active)
same,AC50,[5],8.33 µM (active)
same,AC50,[6],8.33 µM (active)
same,AC50,[7],7.42 µM (active)
same,AC50,[8],18.7 µM (active)
same,AC50,[9],9.34 µM (active)
same,IC50,[10],9.34 µM (active)
same,fold change,[11]; [19],1.04 (inactive) and 1.02 (inactive)
same,fold change,[11]; [20],0.636 and 0.577
same,cell count,[11]; [21],3590 and 394
same,cell count,[11]; [22],3460 and 385
same,z-score,[12]; [23],-0.0984 (inactive)
same,z-score,[12]; [24],0.125
same,z-score,[13],-0.705 (inactive)
CC(C)N(CCC(=O)c1ccc2ccccc2c1)Cc1ccccc1,parasite load remaining,[1],28.5% (inactive)
same,viability,[1],88.8%
same,inhibition,[14],-3% (inactive)
same,fluorescence ratio (interference),[15],0.9 (inactive)
same,remaining activity,[2],113% (inactive)
same,AC50,[16],7.42 µM (active)
same,AC50,[6],7.42 µM (active)
same,AC50,[7],6.61 µM (active)
same,AC50,[9],4.17 µM (active)
same,fold change,[11]; [19],1.13 (inactive) and 0.795 (inactive) and 0.953 (inactive)
same,fold change,[11]; [20],1 and 0.533 and 0.643
same,cell count,[11]; [21],10100 and 6810 and 7420
same,cell count,[11]; [22],8940 and 8570 and 7790
same,z-score,[12]; [23],-0.331 (inactive)
same,z-score,[12]; [24],-0.0503
same,z-score,[13],-1.29 (inactive) and -0.82 (inactive)
Nc1nccc(-c2ccc3noc(-c4ccc(Cl)cc4)c3c2)n1,parasite load remaining,[1],22.2% (inactive)
same,viability,[1],88.2%
same,remaining activity,[2],127% (inactive)
same,outcome,[4],inactive
same,AC50,[7],20.9 µM (active)
same,outcome,[8],inactive
same,fold change,[11]; [19],0.777 (inactive)
same,fold change,[11]; [20],2.19
same,cell count,[11]; [21],3770
same,cell count,[11]; [22],4860
same,SSMD,[17],3.12
same,cell count,[17],7060
same,plate-normalised HSF1 focus index,[17],1.19 (inactive)
same,z-score,[13],-0.05 (inactive)
O=c1cc(N2CCOCC2)oc2c(-c3ccccc3)cccc12,parasite load remaining,[1],36% (inactive)
same,viability,[1],79.9%
same,inhibition,[14],-3% (inactive)
same,fluorescence ratio (interference),[15],1 (inactive)
same,remaining activity,[2],118% (inactive)
same,outcome,[3],inactive
same,AC50,[5],2.64 µM (active)
same,outcome,[6],inactive
same,outcome,[10],inactive
same,SSMD,[17],1.15
same,cell count,[17],6500
same,plate-normalised HSF1 focus index,[17],1.06 (inactive)
same,z-score,[12]; [23],-0.417 (inactive)
same,z-score,[12]; [24],0.668
same,viability,"[18]; at 0.000305 µM, OCI-C5x cells, with rucaparib 10 µM, 100% = cells with rucaparib alone",97.6% (active)
same,viability,"[18]; at 0.000305 µM, OCI-C5x cells, without rucaparib",103% (inactive)
same,viability,"[18]; at 0.000305 µM, OCI-P5x cells, with rucaparib 20 µM, 100% = cells with rucaparib alone",93.4% (active)
same,viability,"[18]; at 0.000305 µM, OCI-P5x cells, without rucaparib",83.4% (active)
same,viability,"[18]; at 0.00122 µM, OCI-C5x cells, with rucaparib 10 µM, 100% = cells with rucaparib alone",102% (inactive)
same,viability,"[18]; at 0.00122 µM, OCI-C5x cells, without rucaparib",103% (inactive)
same,viability,"[18]; at 0.00122 µM, OCI-P5x cells, with rucaparib 20 µM, 100% = cells with rucaparib alone",97.2% (active)
same,viability,"[18]; at 0.00122 µM, OCI-P5x cells, without rucaparib",86.3% (active)
same,viability,"[18]; at 0.00488 µM, OCI-C5x cells, with rucaparib 10 µM, 100% = cells with rucaparib alone",93% (active)
same,viability,"[18]; at 0.00488 µM, OCI-C5x cells, without rucaparib",104% (inactive)
same,viability,"[18]; at 0.00488 µM, OCI-P5x cells, with rucaparib 20 µM, 100% = cells with rucaparib alone",99.1% (active)
same,viability,"[18]; at 0.00488 µM, OCI-P5x cells, without rucaparib",95.7% (active)
same,viability,"[18]; at 0.0195 µM, OCI-C5x cells, with rucaparib 10 µM, 100% = cells with rucaparib alone",102% (inactive)
same,viability,"[18]; at 0.0195 µM, OCI-C5x cells, without rucaparib",104% (inactive)
same,viability,"[18]; at 0.0195 µM, OCI-P5x cells, with rucaparib 20 µM, 100% = cells with rucaparib alone",98.1% (active)
same,viability,"[18]; at 0.0195 µM, OCI-P5x cells, without rucaparib",96% (active)
same,viability,"[18]; at 0.0781 µM, OCI-C5x cells, with rucaparib 10 µM, 100% = cells with rucaparib alone",106% (inactive)
same,viability,"[18]; at 0.0781 µM, OCI-C5x cells, without rucaparib",101% (inactive)
same,viability,"[18]; at 0.0781 µM, OCI-P5x cells, with rucaparib 20 µM, 100% = cells with rucaparib alone",102% (inactive)
same,viability,"[18]; at 0.0781 µM, OCI-P5x cells, without rucaparib",98.9% (active)
same,viability,"[18]; at 0.313 µM, OCI-C5x cells, with rucaparib 10 µM, 100% = cells with rucaparib alone",106% (inactive)
same,viability,"[18]; at 0.313 µM, OCI-C5x cells, without rucaparib",108% (inactive)
same,viability,"[18]; at 0.313 µM, OCI-P5x cells, with rucaparib 20 µM, 100% = cells with rucaparib alone",98% (active)
same,viability,"[18]; at 0.313 µM, OCI-P5x cells, without rucaparib",97.6% (active)
same,viability,"[18]; at 1.25 µM, OCI-C5x cells, with rucaparib 10 µM, 100% = cells with rucaparib alone",94% (active)
same,viability,"[18]; at 1.25 µM, OCI-C5x cells, without rucaparib",109% (inactive)
same,viability,"[18]; at 1.25 µM, OCI-P5x cells, with rucaparib 20 µM, 100% = cells with rucaparib alone",99.6% (active)
same,viability,"[18]; at 1.25 µM, OCI-P5x cells, without rucaparib",102% (inactive)
same,viability,"[18]; at 5 µM, OCI-C5x cells, with rucaparib 10 µM, 100% = cells with rucaparib alone",98.7% (active)
same,viability,"[18]; at 5 µM, OCI-C5x cells, without rucaparib",107% (inactive)
same,viability,"[18]; at 5 µM, OCI-P5x cells, with rucaparib 20 µM, 100% = cells with rucaparib alone",96.2% (active)
same,viability,"[18]; at 5 µM, OCI-P5x cells, without rucaparib",93.7% (active)
same,z-score,[13],5.55 (active) and 5.94 (active)
